Source: PubChem BioAssay (Tox21)
Records with an inconclusive call do not appear. The source made the active and inactive calls. Unless noted, calls come from the whole dose curve; as a rule, active = well fitted curve in the direction sought with a large enough effect in the repeat runs; inconclusive = weak or mixed curves; inactive = no such curve, though single readings can be large; an effect the other way counts as inactive or inconclusive.

What was measured:
[1] = qHTS RealTime-Glo MT Cell Viability Assay in HepG2 cells - 16 hour (AID 1224885); note: nearly all actives have a fitted effect of over 50% in size; note: potency is the fitted concentration of half-maximal effect
Method in brief: (§1)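 HepG2 cells (600/well) were dispensed with RealTime-Glo reagents, incubated 5 h at 37 °C, then treated with compounds in DMSO for up to 40 h. Nonlytic NanoLuc luminescence reflecting viable cells was read at each stated time point.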

[2] = qHTS RealTime-Glo MT Cell Viability Assay in HEK293 cells - 24 hour (AID 1224886); note: nearly all actives have a fitted effect of over 50% in size; note: potency is the fitted concentration of half-maximal effect
Method in brief: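 HEK293 cells seeded with NanoLuc/prosubstrate reagent, rested 5 h at 37 C, then dosed and kept at 37 C up to 40 h. Nonlytic real-time luminescence from viable cells read at 0, 8, 16, 24, 32 and 40 h.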

[3] = qHTS RealTime-Glo MT Cell Viability Assay in HEK293 cells - 8 hour (AID 1224887); note: nearly all actives have a fitted effect of over 50% in size; note: potency is the fitted concentration of half-maximal effect
Method in brief: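 600 cells/well were plated with the nonlytic NanoLuc/prosubstrate reagent, pre-incubated 5 h, then given 23 nL of compound in DMSO. Incubation at 37 C for 40 h, with luminescence from viable-cell-reduced substrate read repeatedly from 0 h.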

[4] = A CellTox Green Cytotoxicity Assay to monitor cytotoxicity in HEK293 cells - 16 hour (AID 1224888); note: potency is the fitted concentration of half-maximal effect; nearly all actives have a fitted effect of over 35% in size
Method in brief: (§2)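 HEK293 cells, 600/well, were preincubated 5 hours and then exposed to compounds at 37 C for up to 40 hours. A cell-impermeant cyanine dye staining dead-cell DNA was read by fluorescence at 0, 8, 16, 24, 32 and 40 h time points.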

[5] = A CellTox Green Cytotoxicity Assay to monitor cytotoxicity in HepG2 cells - 8 hour (AID 1224890); note: nearly all actives have a fitted effect of over 45% in size; note: potency is the fitted concentration of half-maximal effect
Method in brief: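 HepG2 cells, 600/well, preincubated 5 h with CellTox Green dye, then exposed to Tox21 compounds in DMSO at 37 C for up to 40 h. Dead-cell DNA fluorescence read at the indicated time point.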

[6] = qHTS assay to identify small molecule antagonists of the estrogen receptor alpha (ER-alpha) signaling pathway using the BG1 cell line in the presence of 0.1 nM 17-beta-estradiol - cell viability counter screen (AID 1259241); note: nearly all actives have a fitted effect of over 40% in size; note: potency is the fitted concentration of half-maximal effect
Method in brief: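 The cell line endogenously expresses full-length ER-alpha and carries four EREs driving luciferase. Cells are cultured 5 days hormone-free, treated 22 hr with compounds and 0.1 nM estradiol, then viability is read by fluorescence.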

[7] = target: Estrogen receptor (Homo sapiens) (UniProt P03372); assay: qHTS assay to identify small molecule antagonists of the estrogen receptor alpha (ER-alpha) signaling pathway using the BG1 cell line in the presence of 0.1 nM 17-beta-estradiol (AID 1259244); note: nearly all actives have a fitted effect of over 50% in size; note: potency is the fitted concentration of half-maximal effect
Estrogen receptor (Homo sapiens), sequence (P03372 whole entry, looked up): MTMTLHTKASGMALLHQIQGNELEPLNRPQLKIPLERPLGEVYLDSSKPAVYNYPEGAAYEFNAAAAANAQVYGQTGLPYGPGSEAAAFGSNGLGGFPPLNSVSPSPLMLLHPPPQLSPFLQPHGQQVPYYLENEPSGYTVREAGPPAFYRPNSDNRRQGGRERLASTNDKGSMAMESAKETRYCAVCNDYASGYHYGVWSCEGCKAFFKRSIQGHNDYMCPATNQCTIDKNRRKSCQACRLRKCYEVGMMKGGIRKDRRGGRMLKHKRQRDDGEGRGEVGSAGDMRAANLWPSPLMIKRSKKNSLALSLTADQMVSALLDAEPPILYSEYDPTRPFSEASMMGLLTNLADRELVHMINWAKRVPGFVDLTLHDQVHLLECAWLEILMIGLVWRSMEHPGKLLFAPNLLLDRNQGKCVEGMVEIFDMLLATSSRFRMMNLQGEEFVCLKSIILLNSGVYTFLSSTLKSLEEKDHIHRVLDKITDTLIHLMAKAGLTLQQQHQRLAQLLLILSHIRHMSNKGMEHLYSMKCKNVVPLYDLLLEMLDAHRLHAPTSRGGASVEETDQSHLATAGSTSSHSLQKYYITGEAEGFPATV
Method in brief: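 VM7Luc4E2 cells (endogenous full-length ER-alpha, 4×ERE-luciferase), kept 5 days in phenol red-free, charcoal-stripped FBS medium; 4,000 cells/well. Compounds added with 0.1 nM (final) 17beta-estradiol, 22 hr at 37C; luminescence read with ONE-Glo after 30 min.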

[8] = qHTS assay to identify small molecule HDAC inhibitors (AID 1259364); note: top concentration of the series differs between compounds; % is set by controls: 0 for no effect and ±100 for the full control effect; nearly all actives have a fitted effect of over 45% in size
Method in brief: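 Wild-type HCT-116 cells, plated overnight at 37 C, exposed to compounds 2 hr at 37 C; luminogenic HDAC-Glo substrate then added 30 min at room temperature. Luminescence reports relative endogenous class I/II HDAC activity.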

[9] = qHTS assay to identify small molecule agonists of the sonic hedgehog signaling (Shh) pathway - cell viability counter screen (AID 1259366); note: nearly all actives have a fitted effect of over 50% in size; note: potency is the fitted concentration of half-maximal effect
Method in brief: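 Viability measured fluorometrically (CellTiter-Fluor, 1hr, 37C) in 3T3 Gli1-Luc reporter cells after 23hr compound exposure within a 24hr incubation at 37C/5% CO2.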

[10] = qHTS assay to identify small molecule antagonists of the sonic hedgehog signaling (Shh) pathway - cell viability counter screen (AID 1259367); note: nearly all actives have a fitted effect of over 55% in size; note: potency is the fitted concentration of half-maximal effect
Method in brief: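 Using CellTiter-Fluor, viability of Gli1-Luc reporter 3T3 cells is read by fluorescence in the wells used for the Shh luciferase assay. Treatment lasts 23 hr with conditioned medium, then reagent 1 hr at 37C.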

[11] = qHTS assay to identify small molecule agonists of the sonic hedgehog signaling (Shh) pathway (AID 1259368; calls by dose curve;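 note: NIH/3T3-derived 3T3Gli1-Luc cells carrying a stable Gli1-driven firefly luciferase reporter; series mostly up to about 92 µM; % is set by controls: 0 for no effect and ±100 for the full control effect; nearly all actives have a fitted effect of over 15% in size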)
Method in brief: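 NIH/3T3-derived 3T3Gli1-Luc cells with stably integrated Gli1-driven firefly luciferase, 2,000 cells/well, compounds added after 4 hr. Incubated 24 hr at 37C, 5% CO2; luminescence read after 30 min with luciferase reagent at room temperature.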

[12] = qHTS assay to identify small molecule antagonists of the sonic hedgehog signaling (Shh) pathway (AID 1259369; calls by dose curve; note: nearly all actives have a fitted effect of over 45% in size; note: potency is the fitted concentration of half-maximal effect)
Method in brief: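 NIH/3T3-derived Gli1-Luc reporter cells plated 4 h, dosed with compound, then stimulated with conditioned medium for 24 h at 37 C. Firefly luciferase luminescence read after 30 min with detection reagent at room temperature.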

[13] = target: Estrogen receptor beta (Homo sapiens) (UniProt Q92731); assay: qHTS assay to identify small molecule antagonists of the estrogen receptor beta (ER-beta) signaling pathway (AID 1259378; active = well fitted inhibition curve with a large enough effect in the signal ratio in the repeat runs, not every such curve was filed as active; the % refers to the signal ratio; note: potency is the fitted concentration of half-maximal effect)
Estrogen receptor beta (Homo sapiens), sequence (Q92731 whole entry, looked up): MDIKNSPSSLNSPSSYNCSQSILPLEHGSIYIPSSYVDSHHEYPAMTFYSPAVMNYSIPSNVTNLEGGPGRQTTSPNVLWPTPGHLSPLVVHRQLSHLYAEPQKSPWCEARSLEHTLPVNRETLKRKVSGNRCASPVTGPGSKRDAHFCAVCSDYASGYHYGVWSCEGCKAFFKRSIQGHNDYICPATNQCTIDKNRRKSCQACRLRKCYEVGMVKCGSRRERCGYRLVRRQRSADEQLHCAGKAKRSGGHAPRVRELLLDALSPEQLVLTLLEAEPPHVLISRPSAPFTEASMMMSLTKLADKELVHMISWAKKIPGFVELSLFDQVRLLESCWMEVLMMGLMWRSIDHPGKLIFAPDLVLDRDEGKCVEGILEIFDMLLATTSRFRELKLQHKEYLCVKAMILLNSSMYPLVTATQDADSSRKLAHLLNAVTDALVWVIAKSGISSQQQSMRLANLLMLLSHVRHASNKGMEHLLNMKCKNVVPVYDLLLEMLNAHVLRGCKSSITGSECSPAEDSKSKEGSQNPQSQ
Method in brief: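 Antagonist mode: compounds added to beta-lactamase reporter HEK293T ER-beta-UAS cells stimulated with E2 (1nM final), 16 hr at 37C. LiveBLAzer B/G FRET substrate, 2 hours room temperature, fluorescence read-out.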

[14] = qHTS RealTime-Glo MT Cell Viability Assay in HepG2 cells - 0 hour (AID 1224889)
Method in brief: as §1

[15] = qHTS assay to identify small molecule HDAC inhibitors - cell viability counter screen (AID 1259365)
Method in brief: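 Viability readout: CellTiter-Glo luminescence. Wild-type HCT-116 cells, 2hr compound treatment following overnight attachment at 37 C.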

[16] = target: Estrogen receptor beta (Homo sapiens) (UniProt Q92731); assay: qHTS assay to identify small molecule agonists of the estrogen receptor beta (ER-beta) signaling pathway (AID 1259377; active = well fitted activation curve with a large enough effect in the signal ratio in the repeat runs, not every such curve was filed as active; the % refers to the signal ratio; note: % is set by controls: 0 for no effect and ±100 for the full control effect)
Method in brief: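 A UAS-controlled beta-lactamase reporter in ER-beta-UAS-bla HEK293T cells reports receptor activation. Compounds act for 16 hr at 37C in 2% charcoal-stripped serum, and a FRET substrate is read by fluorescence after 2 hours.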

[17] = qHTS assay to identify small molecule antagonists of the androgen receptor (AR) signaling pathway using the MDA cell line in the presence of 0.5 nM R1881 - cell viability counter screen (AID 1259242); note: nearly all actives have a fitted effect of over 45% in size; note: potency is the fitted concentration of half-maximal effect
Method in brief: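 MDA-kb2 cells (MMTV-luciferase, AR/GR responsive) were treated with compounds plus 0.5 nM R1881 (final) for 16 hr at 37C, 0% CO2. Viability was then read in the same wells as live-cell protease fluorescence (CellTiter-Fluor, 30 min).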

[18] = qHTS assay to identify small molecule phospholipidosis (PLD) inducers (AID 1259344; active = well fitted curve in the direction sought with a large enough effect; an effect the other way counts as inactive or inconclusive; note: % is set by controls: 0 for no effect and ±100 for the full control effect)
Method in brief: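 Fluorescent phospholipid staining (LipidTOX Red) measured by automated microscopy in fixed HepG2 cells after 24 h treatment; nuclei counterstained with Hoechst 33342; amiodarone as reference inducer.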

[19] = target: Androgen receptor (Homo sapiens) (UniProt P10275); assay: qHTS assay to identify small molecule antagonists of the androgen receptor (AR) signaling pathway using the MDA cell line in the presence of 0.5 nM R1881 (AID 1259243)
Androgen receptor (Homo sapiens), sequence (P10275 whole entry, looked up): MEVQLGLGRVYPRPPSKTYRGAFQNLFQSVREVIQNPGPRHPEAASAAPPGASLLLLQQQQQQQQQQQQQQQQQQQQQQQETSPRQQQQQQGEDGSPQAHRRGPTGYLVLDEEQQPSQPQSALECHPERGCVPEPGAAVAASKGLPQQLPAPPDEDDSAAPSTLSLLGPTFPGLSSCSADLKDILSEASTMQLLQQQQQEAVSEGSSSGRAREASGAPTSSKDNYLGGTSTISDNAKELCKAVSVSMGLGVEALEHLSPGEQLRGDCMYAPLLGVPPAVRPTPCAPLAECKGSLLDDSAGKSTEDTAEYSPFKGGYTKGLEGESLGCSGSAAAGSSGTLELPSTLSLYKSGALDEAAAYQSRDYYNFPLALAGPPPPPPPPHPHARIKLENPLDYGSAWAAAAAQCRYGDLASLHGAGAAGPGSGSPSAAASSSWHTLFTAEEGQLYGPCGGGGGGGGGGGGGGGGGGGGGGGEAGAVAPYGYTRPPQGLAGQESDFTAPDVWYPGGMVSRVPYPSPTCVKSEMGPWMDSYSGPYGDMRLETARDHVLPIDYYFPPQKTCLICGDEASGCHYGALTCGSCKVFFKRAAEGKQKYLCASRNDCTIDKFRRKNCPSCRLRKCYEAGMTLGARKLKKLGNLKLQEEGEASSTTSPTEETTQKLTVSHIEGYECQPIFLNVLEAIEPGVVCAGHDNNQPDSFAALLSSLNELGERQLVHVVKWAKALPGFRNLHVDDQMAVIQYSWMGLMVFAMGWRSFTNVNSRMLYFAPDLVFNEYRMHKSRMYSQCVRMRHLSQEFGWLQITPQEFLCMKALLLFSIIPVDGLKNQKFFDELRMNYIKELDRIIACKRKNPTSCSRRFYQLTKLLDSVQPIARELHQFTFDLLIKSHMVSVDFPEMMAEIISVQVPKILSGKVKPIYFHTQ
Method in brief: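 MDA-kb2 cells (MMTV-luciferase, responsive to AR and GR) at 3,000/well, rested 5 h at 37C, 0% CO2, then given compounds plus 0.5 nM R1881 (final) for 16 hr. Luciferase read with ONE-Glo after 30 min at room temperature.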

[20] = A CellTox Green Cytotoxicity Assay to monitor cytotoxicity in HEK293 cells - 8 hour (AID 1224884); note: % is set by controls: 0 for no effect and ±100 for the full control effect; nearly all actives have a fitted effect of over 35% in size
Method in brief: as §2

NCc1cccc(C2CCN(C(=O)c3ccc(C#Cc4ccccc4F)o3)CC2)c1
inactive: Potency [8] | Potency [11]
active: Potency [1] 49 µM | Potency [2] 54.9 µM | Potency [3] 43.6 µM | Potency [4] 49 µM | Potency [5] 49 µM | Potency [6] 68.6 µM | Potency [7] 68.6 µM | Potency [9] 30.6 µM | Potency [10] 24.3 µM | Potency [12] 6.11 µM | Potency [13] 54.5 µM

COc1cccc(-c2ccc(/C=C\CN3CCCCCC3)cc2Cl)c1
active: Potency [1] 43.4 µM | Potency [2] 43.4 µM | Potency [3] 48.7 µM | Potency [12] 10.8 µM
inactive: Potency [14] | Potency [6] | Potency [8] | Potency [15] | Potency [11] | outcome [16]

Clc1nc(C(Cl)(Cl)Cl)c(Cl)c(Cl)c1Cl
inactive: Potency [2] | Potency [14] | Potency [5] | Potency [6] | Potency [7] | Potency [8] | Potency [15] | Potency [9] | Potency [10] | Potency [11]
active: Potency [17] 30.6 µM

O.O.O.O.O.O.O.O=S(=O)([O-])[O-].[Co+2]
inactive: Potency [18]

CC(O)(c1ccc(Cl)cc1)c1ccc(Cl)cc1
active: Potency [2] 24.5 µM | Potency [3] 34.7 µM | Potency [5] 54.9 µM | Potency [12] 43.3 µM
inactive: Potency [14] | Potency [6] | Potency [17] | Potency [15] | Potency [9] | Potency [11] | outcome [16]

CC(C)(Oc1ccc(C2CCCc3ccccc32)cc1)C(=O)O (centres undefined)
inactive: Potency [18]

CC(C)(C)c1ccc(OC2CCCCC2O)cc1 (centres undefined)
inactive: Potency [1] | Potency [14] | Potency [5] | Potency [6] | Potency [17] | Potency [8] | Potency [15] | Potency [9] | Potency [11]
active: Potency [2] 54.9 µM | Potency [19] 61.1 µM | Potency [12] 38.6 µM

CC1CCCC(C)N1NC(=O)c1ccc(Cl)c(S(N)(=O)=O)c1 (centres undefined)
inactive: Potency [18]

CCOc1ccc([N+](=O)[O-])cc1
inactive: Potency [1] | Potency [14] | Potency [5] | Potency [6] | Potency [17] | Potency [7] | Potency [8] | Potency [15] | Potency [10] | Potency [11] | outcome [16]
active: Potency [13] 9.83 µM

O=C1c2ccccc2-c2n[nH]c3cccc1c23
inactive: Potency [18]

O[Si](c1ccccc1)(c1ccccc1)c1ccccc1
inactive: Potency [20] | Potency [14] | Potency [5] | Potency [6] | Potency [17] | Potency [7] | Potency [8] | Potency [15] | Potency [11] | outcome [16]
active: Potency [19] 30.6 µM | Potency [12] 12.2 µM

CCN(CC)CCNC(=O)c1ccc(NS(C)(=O)=O)cc1
inactive: PLD induction [18] -0.241% [at 7.66 µM]

O=C(Cl)c1ccc(Cl)cc1Cl
inactive: Potency [3] | Potency [14] | Potency [5] | Potency [6] | Potency [17] | Potency [7] | Potency [8] | Potency [15] | Potency [10] | Potency [11] | Potency [12] | outcome [16]

CCCCCCCCCCCC[n+]1ccc2ccccc2c1
inactive: Potency [18]
